# Reference: PubChem BioAssay (NCI)
# About 83,000 compounds went through this panel and 20% of them were active in at least one assay; those are over-represented in the sample as a whole.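 For each line, cells grew in 96-well plates with the test compound present at a single concentration for 48 hours.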 A number with no mark means an inactive call. Active and inactive are the calls of the source. The calls were made as follows: active = growth percent below 10; inactive = the rest.
# Columns and labels:
# Assay in all cases: NCI-60 one-dose screen, 48 h (100 = growth as untreated, 0 = no growth, -100 = all killed)
# Conditions in all cases: 10 µM
# NCI-H23 lung = system: NCI-H23 lung
# NCI-H226 lung = system: NCI-H226 lung
# NCI-H322M lung = system: NCI-H322M lung
# HOP-62 NSCLC = system: HOP-62 NSCLC
# NCI-H460 lung = system: NCI-H460 lung
# HOP-92 NSCLC = system: HOP-92 NSCLC
# NCI-H522 lung = system: NCI-H522 lung
# A549/ATCC NSCLC = system: A549/ATCC NSCLC
# 786-0 renal = system: 786-0 renal
# COLO 205 colon = system: COLO 205 colon
# DU-145 prostate = system: DU-145 prostate
# K-562 leukemia = system: K-562 leukemia
# MALME-3M melanoma = system: MALME-3M melanoma
# MDA-MB-231 breast = system: MDA-MB-231 breast
# RXF 393 renal = system: RXF 393 renal
# SF-268 CNS = system: SF-268 CNS
# SF-295 CNS = system: SF-295 CNS
# SF-539 CNS = system: SF-539 CNS
# UACC-257 melanoma = system: UACC-257 melanoma
# M14 melanoma = system: M14 melanoma
SMILES,growth (NCI-H23 lung),growth (NCI-H226 lung),growth (NCI-H322M lung),growth (HOP-62 NSCLC),growth (NCI-H460 lung),growth (HOP-92 NSCLC),growth (NCI-H522 lung),growth (A549/ATCC NSCLC),growth (786-0 renal),growth (COLO 205 colon),growth (DU-145 prostate),growth (K-562 leukemia),growth (MALME-3M melanoma),growth (MDA-MB-231 breast),growth (RXF 393 renal),growth (SF-268 CNS),growth (SF-295 CNS),growth (SF-539 CNS),growth (UACC-257 melanoma),growth (M14 melanoma)
Cc1ccc(NC(=O)/C=N/O)cc1C,94.6%,53.2%,102%,92.7%,103%,82.3%,93%,94%,101%,105%,104%,95.6%,108%,95.9%,99.6%,104%,85.4%,96.4%,96.4%,101%
CCCCCCCCCCCCCC[n+]1ccccc1,-11.7% (active),-19% (active),16.9%,-62% (active),-44.8% (active),-50.8% (active),-66.9% (active),-55.8% (active),-53.5% (active),-93% (active),-48.6% (active),0.808% (active),-50.8% (active),-62.6% (active),-69.6% (active),-37.3% (active),-89.8% (active),-30.7% (active),-70.8% (active),-33.5% (active)
COCCOC(=O)NC(=O)Nc1ccc(C(=O)c2ccc(Cl)cc2)cc1,36.2%,46.2%,57.9%,28.5%,23.3%,32.9%,10.7%,41.8%,47%,13.4%,38.2%,11.7%,56.8%,49.8%,40%,55.2%,21.9%,15.4%,50.8%,20.2%
COc1ccc(-c2cn[nH]c2-c2cc(OC)c(OC)c(OC)c2)cc1,27.8%,56.7%,26.4%,45.2%,3.25% (active),-5.63% (active),-17.9% (active),21.2%,-4.65% (active),-68% (active),4.46% (active),6.36% (active),76.4%,8.75% (active),14.8%,19.7%,6.26% (active),-32% (active),49.2%,3.85% (active)
CCCCCCCCCCCC(=O)NCCCN(C)C,90.4%,109%,97.1%,111%,99.6%,45.5%,87.4%,91.4%,90.9%,94.4%,107%,59.4%,111%,79.1%,116%,96.2%,95.6%,86.6%,94.7%,98.1%
Nc1nc2c(ncn2C2OC3COP(=O)(O)OC4C(COP(=O)(O)OC2C3O)OC(n2cnc3c(N)ncnc32)C4O)c(=O)[nH]1 (stereo not given),106%,75.6%,105%,94%,108%,109%,103%,109%,103%,98.1%,107%,92.5%,106%,114%,114%,102%,96.9%,0.807% (active),112%,106%
CC(=O)Oc1c(C)c(C)c2c(c1C)CCC(C)(CC(=O)OCCCCCCCCCCC[P+](c1ccccc1)(c1ccccc1)c1ccccc1)O2 (stereo not given),-52.2% (active),13.2%,13.7%,-84.7% (active),-46.5% (active),-85.4% (active),-78.5% (active),-72% (active),-92% (active),-73.9% (active),-71.5% (active),-33.9% (active),-66.3% (active),-88.9% (active),-89.5% (active),-72.3% (active),-79.8% (active),-93.6% (active),-80.5% (active),-87.5% (active)
Cc1ccc(/C=C2\CN(Cc3cn(CCNc4ccnc5cc(Cl)ccc45)nn3)C/C(=C\c3ccc(C)cc3)C2=O)cc1,-26.8% (active),-66.9% (active),5.6% (active),-64.5% (active),-51% (active),-42.6% (active),-49.5% (active),-17.2% (active),-36% (active),-66.7% (active),-98.5% (active),-14.7% (active),-14.9% (active),-27.6% (active),-89% (active),-70.7% (active),-58.8% (active),-51.9% (active),-41.1% (active),-41.7% (active)
